Where a name gives a salt, the structure may show the parent alone.
What follows are compounds tested on Staphylococcus aureus MW2 delta-mecA (mecA-) (assay: normalized GFP fluorescence (growth of mecA- strain) (fraction of control range); higher = more growth of mecA- strain). Settings: compound concentration: 150 uM; cefoxitin: subinhibitory; fluorescent label: GFP.
Procedure, shortened: (§1)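 Pre-induced S. aureus MW2 cells carrying the gene (DsRed) and deletion cells lacking it (GFP) were combined 1:1 in LB containing a subinhibitory antibiotic dose set each day, then dispensed at 5 µL/well onto 150 μM compound (1.5% DMSO) in 1536-well plates as a single replicate. After 20 h at 37 °C and 90% humidity without shaking, DsRed (540/590) and GFP (485/520) were read. Each channel was scaled per plate between the medians of the single-strain controls, and plates with high untreated ratios and rows with DsRed/GFP >10 were excluded.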

| Structure (SMILES) | normalized GFP fluorescence |
| --- | --- |
| CC[C@]1(O)C[C@@H]2CN(CCc3c([nH]c4ccccc34)[C@@](C(=O)OC)(c3cc4c(cc3OC)N(C)[C@H]3[C@@](O)(C(=O)OC)[C@H](OC(C)=O)[C@]5(CC)C=CCN6CC[C@]43[C@@H]65)C2)C1 [Vinblastine] | 0.0776 |
| Nc1nc(CC(=O)Nc2ccc(CCNC[C@H](O)c3ccccc3)cc2)cs1 [Mirabegron (YM178)] | 0.336 |
| O=C1O[C@H]([C@@H](O)CO)C(O)=C1O | 0.78 |
| CN(C)CCCN1c2ccccc2Sc2ccccc21 | -0.00898 |
| Cc1ccnc2c1NC(=O)c1cccnc1N2C1CC1 | 0.755 |
| NC(=O)c1ncn([C@@H]2O[C@H](CO)[C@@H](O)[C@H]2O)c1N [Acadesine] | 0.499 |
| C[N+]1(C)[C@@H]2C[C@@H](OC(=O)C(O)(c3cccs3)c3cccs3)C[C@H]1[C@@H]1O[C@@H]12 [Tiotropium Bromide hydrate] | 0.394 |
| CC[C@@]1(O)C(=O)OCc2c1cc1n(c2=O)Cc2cc3c(CN(C)C)c(O)ccc3nc2-1 | 0.791 |
| N[C@@H](Cc1c[nH]c2ccccc12)C(=O)O | 0.368 |
| C[C@]12CC[C@@H]3c4ccc(O)cc4CC[C@H]3[C@@H]1C[C@@H](O)[C@@H]2O | 0.63 |
| CCCC(=O)OCOC(=O)C1=C(C)NC(C)=C(C(=O)OC)C1c1cccc(Cl)c1Cl (stereo not drawn) [Cleviprex (Clevidipine)] | 0.13 |
| CCn1cc(C(=O)O)c(=O)c2cc(F)c(N3CCNCC3)nc21 [Enoxacin (Penetrex)] | 0.206 |
| C[C@H](NCc1ccc(OCc2cccc(F)c2)cc1)C(N)=O | 0.957 |
| CC(C)(C)c1ccc(C(O)CCCN2CCC(C(O)(c3ccccc3)c3ccccc3)CC2)cc1 (stereo not drawn) | 0.00757 |
| NC(=O)c1ncn([C@@H]2O[C@H](CO)[C@@H](O)[C@H]2O)c1N [AICAR (Acadesine)] | 0.547 |
| CNC[C@H](O)c1ccc(O)c(O)c1 | 0.95 |
| COc1cc2nccc(Oc3ccc(NC(=O)Nc4cc(C)on4)c(Cl)c3)c2cc1OC [Tivozanib (AV-951)] | 0.445 |
| CC1Cc2ccccc2N1NC(=O)c1ccc(Cl)c(S(N)(=O)=O)c1 (stereo not drawn) | 0.39 |
| CC1=C(/C=C/C(C)=C/C=C/C(C)=C\C(=O)O)C(C)(C)CCC1 | 0.0602 |
| CNCCCN1c2ccccc2CCc2ccccc21 | 0.0357 |
| CC(C)(C)NCC(O)COc1cccc2c1CCC(=O)N2 (stereo not drawn) | 0.243 |
| CC1(C)[C@@H](O[C@H]2O[C@H](C(=O)O)[C@@H](O)[C@H](O)[C@H]2O[C@@H]2O[C@H](C(=O)O)[C@@H](O)[C@H](O)[C@H]2O)CC[C@]2(C)[C@H]3C(=O)C=C4[C@@H]5C[C@@](C)(C(=O)O)CC[C@]5(C)CC[C@@]4(C)[C@]3(C)CC[C@@H]12 [Glycyrrhizic acid] | 0.122 |
| CC(C)C(=O)Oc1ccc(CO)cc1[C@H](CCN(C(C)C)C(C)C)c1ccccc1 [Fesoterodine fumarate (Toviaz)] | 0.00662 |
| OC[C@@H](O)[C@@H](O)[C@H](O)[C@@H](O)CO [Sorbitol (Glucitol)] | 0.227 |
| CCC[C@H](N[C@@H](C)C(=O)N1[C@H](C(=O)O)C[C@@H]2CCCC[C@@H]21)C(=O)OCC [Perindopril Erbumine (Aceon)] | 0.225 |
| C=CC[C@@H]1/C=C(\C)C[C@H](C)C[C@H](OC)[C@H]2O[C@@](O)(C(=O)C(=O)N3CCCC[C@H]3C(=O)O[C@H](/C(C)=C/[C@@H]3CC[C@@H](O)[C@H](OC)C3)[C@H](C)[C@@H](O)CC1=O)[C@H](C)C[C@@H]2OC | 0.0654 |
| CC1=NN(c2ccc(C)c(C)c2)C(=O)/C1=N\Nc1cccc(-c2cccc(C(=O)O)c2)c1O | -0.0259 |
| CCCN1CCCC[C@H]1C(=O)Nc1c(C)cccc1C [Ropivacaine HCl] | 0.242 |

The compounds below were run on Staphylococcus aureus MW2 (mecA+) (assay: normalized DsRed fluorescence (growth of mecA+ strain) (fraction of control range); higher = more growth of mecA+ strain). Settings: compound concentration: 150 uM; cefoxitin: subinhibitory; fluorescent label: DsRed.
Procedure, shortened: as §1

| Structure (SMILES) | normalized DsRed fluorescence |
| --- | --- |
| O=C(CCCN1CCC(O)(c2ccc(Cl)cc2)CC1)c1ccc(F)cc1 | 1.19 |
| CCC(C)CCCCC(=O)NC(CCN)C(=O)NC(C(=O)NC(CCN)C(=O)NC1CCNC(=O)C(C(C)O)NC(=O)C(CCN)NC(=O)C(CCN)NC(=O)C(CC(C)C)NC(=O)C(Cc2ccccc2)NC(=O)C(CCN)NC1=O)C(C)O (stereo not drawn) | 1.05 |
| CN1C(C(=O)Nc2ccccn2)=C(O)c2sc(Cl)cc2S1(=O)=O | 0.318 |
| N#Cc1c(N(CC(=O)O)CC(=O)O)sc(C(=O)O)c1CC(=O)O [Strontium ranelate (Protelos)] | 0.694 |
| O=C(Nc1cccc2c(=O)cc(-c3nnn[nH]3)oc12)c1ccc(OCCCCc2ccccc2)cc1 [Pranlukast] | 0.714 |
| CN1C(C(=O)Nc2ccccn2)=C(O)c2sccc2S1(=O)=O | 0.778 |
| OCc1ccccc1O | 0.713 |
| CCCCNc1ccc(C(=O)OCCN(C)C)cc1 | 0.719 |
| COc1ccc(CC2c3cc(OC)c(OC)cc3CC[N+]2(C)CCC(=O)OCCCCCOC(=O)CC[N+]2(C)CCc3cc(OC)c(OC)cc3C2Cc2ccc(OC)c(OC)c2)cc1OC (stereo not drawn) | 0.862 |
| CC/C(=C(/CC)c1ccc(O)cc1)c1ccc(O)cc1 | 0.065 |
| CN[C@@H]1[C@H](O[C@H]2[C@H](O[C@H]3[C@H](O)[C@@H](O)[C@H](N=C(N)N)[C@@H](O)[C@@H]3N=C(N)N)O[C@@H](C)[C@]2(O)C=O)O[C@@H](CO)[C@H](O)[C@H]1O | 0.69 |
| C#C[C@]1(O)CC[C@H]2[C@@H]3CCc4cc(O)ccc4[C@H]3CC[C@@]21C [Ethinyl Estradiol] | 0.449 |
| CC[C@]1(O)C[C@@H]2CN(CCc3c([nH]c4ccccc34)[C@@](C(=O)OC)(c3cc4c(cc3OC)N(C)[C@H]3[C@@](O)(C(=O)OC)[C@H](OC(C)=O)[C@]5(CC)C=CCN6CC[C@]43[C@@H]65)C2)C1 [Vinblastine] | 0.851 |
| Nc1nc(CC(=O)Nc2ccc(CCNC[C@H](O)c3ccccc3)cc2)cs1 [Mirabegron (YM178)] | 1.03 |
| O=C1O[C@H]([C@@H](O)CO)C(O)=C1O | 0.485 |
| CN(C)CCCN1c2ccccc2Sc2ccccc21 | 1.06 |
| Cc1ccnc2c1NC(=O)c1cccnc1N2C1CC1 | 0.431 |
| NC(=O)c1ncn([C@@H]2O[C@H](CO)[C@@H](O)[C@H]2O)c1N [Acadesine] | 0.776 |
| C[N+]1(C)[C@@H]2C[C@@H](OC(=O)C(O)(c3cccs3)c3cccs3)C[C@H]1[C@@H]1O[C@@H]12 [Tiotropium Bromide hydrate] | 0.674 |
| CC[C@@]1(O)C(=O)OCc2c1cc1n(c2=O)Cc2cc3c(CN(C)C)c(O)ccc3nc2-1 | 0.763 |

| Structure (SMILES) | normalized DsRed fluorescence |
| --- | --- |
| N[C@@H](Cc1c[nH]c2ccccc12)C(=O)O | 0.604 |
| C[C@]12CC[C@@H]3c4ccc(O)cc4CC[C@H]3[C@@H]1C[C@@H](O)[C@@H]2O | 0.459 |
| CCCC(=O)OCOC(=O)C1=C(C)NC(C)=C(C(=O)OC)C1c1cccc(Cl)c1Cl (stereo not drawn) [Cleviprex (Clevidipine)] | 0.595 |
| CCn1cc(C(=O)O)c(=O)c2cc(F)c(N3CCNCC3)nc21 [Enoxacin (Penetrex)] | 0.928 |
| C[C@H](NCc1ccc(OCc2cccc(F)c2)cc1)C(N)=O | 0.675 |
| CC(C)(C)c1ccc(C(O)CCCN2CCC(C(O)(c3ccccc3)c3ccccc3)CC2)cc1 (stereo not drawn) | 0.056 |
| NC(=O)c1ncn([C@@H]2O[C@H](CO)[C@@H](O)[C@H]2O)c1N [AICAR (Acadesine)] | 0.71 |
| CNC[C@H](O)c1ccc(O)c(O)c1 | 0.812 |
| COc1cc2nccc(Oc3ccc(NC(=O)Nc4cc(C)on4)c(Cl)c3)c2cc1OC [Tivozanib (AV-951)] | 1.09 |
| CC1Cc2ccccc2N1NC(=O)c1ccc(Cl)c(S(N)(=O)=O)c1 (stereo not drawn) | 0.625 |
| CC1=C(/C=C/C(C)=C/C=C/C(C)=C\C(=O)O)C(C)(C)CCC1 | 0.671 |
| CNCCCN1c2ccccc2CCc2ccccc21 | 1.99 |
| CC(C)(C)NCC(O)COc1cccc2c1CCC(=O)N2 (stereo not drawn) | 1.11 |
| CC1(C)[C@@H](O[C@H]2O[C@H](C(=O)O)[C@@H](O)[C@H](O)[C@H]2O[C@@H]2O[C@H](C(=O)O)[C@@H](O)[C@H](O)[C@H]2O)CC[C@]2(C)[C@H]3C(=O)C=C4[C@@H]5C[C@@](C)(C(=O)O)CC[C@]5(C)CC[C@@]4(C)[C@]3(C)CC[C@@H]12 [Glycyrrhizic acid] | 1.7 |
| CC(C)C(=O)Oc1ccc(CO)cc1[C@H](CCN(C(C)C)C(C)C)c1ccccc1 [Fesoterodine fumarate (Toviaz)] | 1.38 |
| OC[C@@H](O)[C@@H](O)[C@H](O)[C@@H](O)CO [Sorbitol (Glucitol)] | 1.15 |
| CCC[C@H](N[C@@H](C)C(=O)N1[C@H](C(=O)O)C[C@@H]2CCCC[C@@H]21)C(=O)OCC [Perindopril Erbumine (Aceon)] | 0.779 |
| C=CC[C@@H]1/C=C(\C)C[C@H](C)C[C@H](OC)[C@H]2O[C@@](O)(C(=O)C(=O)N3CCCC[C@H]3C(=O)O[C@H](/C(C)=C/[C@@H]3CC[C@@H](O)[C@H](OC)C3)[C@H](C)[C@@H](O)CC1=O)[C@H](C)C[C@@H]2OC | 1.59 |
| CC1=NN(c2ccc(C)c(C)c2)C(=O)/C1=N\Nc1cccc(-c2cccc(C(=O)O)c2)c1O | 0.021 |
| CCCN1CCCC[C@H]1C(=O)Nc1c(C)cccc1C [Ropivacaine HCl] | 1.01 |

Reference: the supplement of paper PMC7695840
